Experimental data taken from the supplement of paper PMC11417369.
± gives the standard deviation of the averaged measurements. Over roughly 25,000 sequences, “ln(normalized median fluorescence intensity)” has its median near 8.9; the highest 2% begin near 10. For the sample, the highest values were picked, then their nearest neighbours and some sequences at random.

test system: PfAP2-LT AP2 domain (GST-tagged); experiment: gcPBM binding intensity (ln(normalized median fluorescence intensity)); higher = stronger DNA binding
Procedure, shortened: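 Binding intensity is defined as the maximum Masliner-normalised natural-log median intensity across replicate spots for either probe orientation. It was measured on an Agilent 4 × 180k array of primer-extended double-stranded 36-bp intergenic genomic probes and negative controls, to which GST-tagged P. falciparum DNA-binding domains made in E. coli were applied for 1 h in 1× PBS with 1% milk, 0.2 mg/ml BSA, 0.5% salmon testes DNA and 0.03% Triton X-100. Detection was by Alexa488 anti-GST antibody and scanning at 488 nm.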

Sequence	gcPBM binding intensity (ln)
AAAAAAAACGAACACACACACAAATATGTAAAAATA [CACACA_site6673]	9.87 ± 0.28
TATTAAACTTGACACACACACACACGCATATATAAA [CACACA_site6496]	10.1 ± 0.14
AAAAAAAAAAAACACACACACACATTCAATATAAAA [CACACA_site40]	9.76 ± 0.28
AAAGTATTCTTTACACGTACATATATATAAATATAA [XGTACX_site7557]	8.59 ± 0.33
ACATATATTATTATATGTACATATATTAATTATATA [XGTACX_site3400]	8.66 ± 0.28
TATATATATATATATACACACATACAGATATATATT [CACACA_site4629]	9.5 ± 0.38
AAAAAAAAAAAACACACACACACACCCATATACATA [CACACA_site2664]	10.31 ± 0.085
GAGAAATGGAGACACACACACATATTATATATATAT [CACACA_site1532]	9.85 ± 0.15
GAATACATAATAACATGTACACACATTCTTCTATAA [XGTACX_site8725]	9.01 ± 0.36
ACCCATAAAAAGGATACACACACACCCACCCATATA [CACACA_site8205]	10.3 ± 0.29
TATATACATAGACACCCACACACAAAAAAAAAAAAA [CACACA_site8186]	9.43 ± 0.42
TATATATATATATATACACACACACTAATAAAAAAA [CACACA_site8426]	9.65 ± 0.057
GGAATATAAATACATACACACATATATATATATATA [CACACA_site4998]	10 ± 0.33
GCATCGATCAAACATACACACATGGTTAATAAAAAT [CACACA_site8651]	9.24 ± 0.47
AACTTACTTGGACATACACACATATATATATATATA [CACACA_site2978]	9.78 ± 0.3
CACGCGCCCGGACACACACACACACCCATATATATA [CACACA_site5251]	10.2 ± 0.57
ATTTAATTTTCCAAATGTACTTATATTTTTATGAAA [XGTACX_site6144]	8.27 ± 0.4
AATAAAATAATAGGCACACATATATATATATATTAT [CACACA_site273]	9.2 ± 0.37
CAAGCACAGAAACACACACACACACCGACACAGACA [CACACA_site4359]	10.1 ± 0.15
AAACAAAATGGTAACACACACATATATAAATATGTA [CACACA_site6994]	9.38 ± 0.47
TTATATATGTATTAATGTACATAGTTGAGAAAGGTA [XGTACX_site1511]	8.78 ± 0.34
CGTATTTATATAATTACACACCATATTATAATTATT [CACACA_site3760]	8.84 ± 0.44

Sequence	gcPBM binding intensity (ln)
ATAATTGTTTCTTTCTCCTTTTTATTTCATTTTAAA [CACACA_negctrl_site964]	8.68 ± 0.41
AAATTTTCACTTCAAAAACACACGTATTTTTTTCCT [CACACA_site3813]	8.8 ± 0.47
AATAATATCTGAAAATGTACATTTTATTATAAACAT [XGTACX_site8441]	8.86 ± 0.45
ATTATGTTTCTTTTTTTTTTTAAAGGATGTCTTTTT [CACACA_negctrl_site974]	8.62 ± 0.56
TTAATATTATGTTAAAGTACTTTATATATATATAAT [XGTACX_site2646]	8.57 ± 0.3
CAAACATATTAATGTACACACACCCACCCACAAACA [CACACA_site2752]	10.2 ± 0.29
CGCACTAAAAAACACACACACACACCCATATATATA [CACACA_site4152]	10.2 ± 0.29
CGAAAAAATAAAAAAAAAATAAAATAAAATAAATAA [TGCATGCA_negctrl_site278]	8.56 ± 0.59
TTGAAGGTGGCAATGTGTACATAGAATAACCAGTGC [XGTACX_site4738]	9.15 ± 0.54
TACAGACTAAAATACACACACACACGCACATATATA [CACACA_site7875]	10.2 ± 0.18
GGCATACACGAACACACACACACACGCACATATATA [CACACA_site6426]	10.5 ± 0.36
CGCCCACAGATATATACACACATATATAAATAAATA [CACACA_site6877]	9.04 ± 0.33
TTCAAAGGGAAATTAACACACACATATATATATATA [CACACA_site8777]	9.71 ± 0.2
TATATATATATACCAACACACATACATATATATATA [CACACA_site8530]	9.38 ± 0.14
AACATATACACGAACACACACACATATAAATAAATA [CACACA_site6380]	9.87 ± 0.23
CATACATAGAAACACACACACACACCCACCCACAAA [CACACA_site494]	10.19 ± 0.028
CACGCGCACCAACACACACACACACCCATATATATA [CACACA_site2204]	10.3 ± 0.4
TGCCCTTTGGTTATAACACACATGCACACGTAAATA [CACACA_site7750]	9.4 ± 0.23
GTAAATTATATAACAAATAAAAATGTACATATATAT [CACACA_negctrl_site408]	8.88 ± 0.46
ATTCATTCATATGTTACACACACACCCACCCATAAA [CACACA_site9066]	9.71 ± 0.23
AGATAAAAAAAGTACACACACACATATATATATATA [CACACA_site3072]	10.02 ± 0.014
AATGTGCAAACAAACTGTACTTTTTTTTTTTTTTTT [XGTACX_site928]	8.86 ± 0.26
